# Assay outcomes deposited in PubChem BioAssay by National Center for Advancing Translational Sciences (NCATS).
# HCMV inh = qHTS Assay for inhibitors of the human cytomegalovirus (HCMV); HFF cells, HCMV-luciferase reporter, 72 h; stronger effect = lower value; activity change, negative = inhibition, % at 57.5 µM; actives 4.5% (n = 410,000); AID 1259415, 2018; in the data active means activity change below about -60%; inconclusive means no clear call, values can overlap the other calls; inactive means above about -39%
#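 Luciferase read-out from HCMV-luciferase-infected HFFs (MOI 1 PFU/cell) 72 h post infection at 37C; compounds added after 16 h cell attachment; activity normalized between buffer-only basal and Salinomycin (10uM) inhibitor controls.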
# Vaccinia Venus = qHTS for Stage-Specific Inhibitors of Vaccinia Orthopoxvirus: Venus Reporter Primary qHTS; Vaccinia virus Venus reporter expression, fluorescence; Potency, µM (titrated, usually from 36.5 µM), for the others: at the highest dose activity change, negative = inhibition, hits mostly inhibitors; actives 0.46% (n = 330,000); AID 720580, 2013; calls by dose curve; tested in A549 cells; further: potency means the concentration at half of the fitted maximal effect; nearly all actives have a fitted effect of over 30% in size
# Sm TGR inh = qHTS Assay for the Inhibitors of Schistosoma Mansoni Peroxiredoxins. Potency, µM (titrated, usually from 114 µM), inactives show at the highest dose activity change, negative = inhibition, most hits filed as inhibitors. AID 485364, 2010. Schistosoma mansoni thioredoxin glutathione reductase (TGR), Q962Y6. actives 3% (n = 360,000). purified TGR, DTNB reduction, TNB absorbance 405 nm; further: potency means the concentration at half of the fitted maximal effect; nearly all actives have a fitted effect of over 60% in size
#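 Kinetic colorimetric format: TGR-catalysed, NADPH-driven DTNB reduction monitored via TNB absorbance. Enzyme dispensed at 20 nM; compound exposure 15 min at room temperature before reaction start.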
# FMDV antiviral = High Throughput Screening for Foot and Mouth Disease Virus Antivirals. FMDV antiviral cell-based qHTS. actives 1.2% (n = 410,000). Potency, µM (titrated, usually from 57.9 µM), for inactives: at the highest dose activity change, negative = inhibition, actives largely listed as inhibitors; calls by dose curve; tested in HEK293T cells; further: read-out not given here; potency means the concentration at half of the fitted maximal effect; nearly all actives have a fitted effect of over 45% in size
# HCV inhibitor = qHTS Assay for Inhibitors of Hepatitis C Virus (HCV). Huh7.5.1 HCVcc-Cre infection, luciferase reporter, 44 h. Potency, µM (series often up to 41.8 µM), without a hit: top-dose activity change, negative = inhibition, hits mostly inhibitors. actives 3.4% (n = 340,000); further: potency means the concentration at half of the fitted maximal effect
#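 After 44 h co-culture of compound, cells and HCVcc-Cre (~0.5 moi), substrate is added for 15 min at room temperature and luciferase measured over 15 sec. Cells were seeded at 1,000/well and pre-cultured 4 h.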
# Vaccinia mCherry = qHTS for Stage-Specific Inhibitors of Vaccinia Orthopoxvirus: mCherry Reporter Primary qHTS | actives 0.63% (n = 310,000) | AID 720579, 2013 | Potency, µM (highest dose often 36.5 µM), for inactives: at the highest dose activity change, negative = inhibition, actives largely listed as inhibitors | Vaccinia virus mCherry reporter infection, fluorescence; calls by dose curve; tested in A549 cells; further: potency means the concentration at half of the fitted maximal effect; nearly all actives have a fitted effect of over 35% in size
# * marks the source's active call; other numbers are inactive results; i = inactive; u = inconclusive; x = not tested or not shown; + = active, no number; ! = not active in a repeat; [ ] = dose if it differs, or a comment. Only some compounds are listed: those with a hit (about 9.3% of all), similar ones and a draw of the others. Unless noted, the call rests on the fitted dose curve; in most records, active means well fitted curve in the direction sought with a large enough effect; inconclusive means small, poorly fitted or top-dose-only effect, or another doubt; inactive means no such curve, though single readings can be large; an effect the other way counts as inactive or inconclusive. On the % scale 0 is the no-effect control and ±100 the full control effect.
SMILES,HCMV inh,Vaccinia Venus,Sm TGR inh,FMDV antiviral,HCV inhibitor,Vaccinia mCherry
Cc1ccc(CNC(=O)c2cc3sccc3n2Cc2ccc(F)cc2)cc1,-2.7,-5.7%,-2.4%,-21.5%,x,-8.7%
CCOC(=O)/C(C#N)=N/Nc1c(C)n(C)n(-c2ccccc2)c1=O,3.5,-6.8%,-7.4%,-4.5%,10.8%,u
O=c1cc2c(nn1Cc1cccc([N+](=O)[O-])c1)-c1ccccc1CC2,-18.1,x,12.3%,-6.8%,12.6µM*,x
O=C1CCN(C(=O)c2cccs2)c2ccccc21,-15.5,-8.9%,6.0%,15.3%,1.9%,i
Cc1cccc(Nc2nc3c(S(=O)(=O)c4ccccc4)nnn3c3ccccc23)c1,31.6,3.3%,0.1%,-27.1%,u,i
COCCCNc1ccn2nc(-c3ccc(OCCN4CCOCC4)cc3)cc2n1,60.8,7.1%,x,11.0%,x,-5.7%
CCOC(=O)c1c(NC(=O)CSc2nnc(C)s2)sc2c1CCC(C)C2 (stereo not given),-12.3,u,1.5%,-21.6%,11.2µM*,x
Cc1ccccc1-c1nc(CS(=O)CC(=O)NCc2ccc3c(c2)OCO3)c(C)o1 (stereo not given),-18.9,x,u,-2.5%,-0.1%,x
Cc1cc(Nc2cccc(C(F)(F)F)c2)nc2ccc(NC(=O)c3cccnc3)cc12,-107.3*,11.2µM*,10.2%,28.2µM*,x,10µM*
Nc1nc(-c2ccco2)nn1S(=O)(=O)c1ccccc1,2.2,-1.2%,u,10.3%,13.1%,-8.4%
CCOc1ccccc1N(CC(=O)Nc1cccnc1)S(=O)(=O)c1ccc(C)cc1,-28.3,-9.7%,9.4%,28.9%,-10.5%,-12.2%
CCCCOc1ccc(C(=O)NNC(=O)c2cnccn2)cc1OC,u,u,x,-7.2%,12.6µM*,u
Cc1cc(S(=O)(=O)Nc2cc3c(cc2C)n(C)c(=O)c(=O)n3C)ccc1F,7.6,-12.7%,5.3%,3.6%,x,-3.5%
O=C(O)CNC(=O)c1nc(-c2ccccc2)n(-c2ccccc2)n1,-24.0,2.7%,-2.1%,1.7%,24.6%,-11.7%
CCCn1c2c(c(=N)c3c1CCC3)CCC2,-73.7*,-24.5%,-2.6%,u,u,-10.7%
Cc1c(Cl)cccc1NC(=S)NN1CCOCC1,8.6,-1.4%,31.6µM*,-19.2%,3.2%,x
COc1c(C)cc(Br)cc1C(=O)Nc1ccccc1N1CCN(C(=O)c2ccccc2)CC1,-11.0,-5.6%,13.8%,0.0%,u,-9.3%
Cc1[nH]c2ccccc2c1C(=O)COC(=O)c1c(-c2c(F)cccc2Cl)noc1C,-71.0*,u,-10.8%,31.6µM*,u,-15.3%
O=C(O)c1cccc(NC2=C(Cl)C(=O)c3ccccc3C2=O)c1,-99.6*,x,1.58µM*,u,u,x
CCc1ccc(NC(=O)C2CCN(S(=O)(=O)c3ccc4[nH]c5c(c4c3)CCCCC5)CC2)cc1,+,-21.5%,2.0%,-11.5%,x,i
COc1cc(/C=N\NC(=O)CNC(=O)C2COc3ccccc3O2)ccc1O (stereo not given),27.7,-16.9%,3.7%,-22.4%,7.6%,-17.8%
CCN1CCN(Cc2ccc(NC(=O)c3cc(NC(=O)C(=O)c4c[nH]c5ccccc45)cc(OC)c3)cc2C(F)(F)F)CC1,-100.8*,10µM*,-19.3%,u,-16.1%[8.37 µM],u
CNC(=O)COC(=O)c1cccc(S(=O)(=O)N2CCN(c3ccc(F)cc3)CC2)c1,-8.5,x,4.8%,-15.6%,7.4%,x
CC(NC(=O)NNC(N)=S)(C(F)(F)F)C(F)(F)F,-16.9,28.2µM*,-4.5%,-6.9%,3.6%,u
